Marburg entry inh = qHTS for inhibitors of binding or entry into cells for Marburg Virus; Marburg virus pseudotyped entry inhibition, cell reporter; Potency, µM (titrated, usually from 37.8 µM), without a hit: at the highest dose activity change, negative = inhibition, actives largely listed as inhibitors; hit rate 1.8% among 300,000; calls by dose curve; tested in HEK293 cells; note: potency is the fitted concentration of half-maximal effect; % is set by controls: 0 for no effect and ±100 for the full control effect
LASV entry inh = qHTS for Inhibitors of binding or entry into cells for Lassa Virus; Lassa virus pseudotype entry inhibition, cell reporter; Potency, µM (doses to about 37.9 µM), for inactives: at the top dose activity change, negative = inhibition, usual class: inhibitors; hit rate 1.2% among 300,000; AID 540256, 2011; calls by dose curve; tested in HEK293 cells; note: potency is the fitted concentration of half-maximal effect; % is set by controls: 0 for no effect and ±100 for the full control effect; nearly all actives have a fitted effect of over 50% in size
Cycloheximide cs = Cycloheximide Counterscreen for Small Molecule Inhibitors of Shiga Toxin. cell reporter, cycloheximide protein synthesis inhibition counterscreen. max response, %. hit rate 12% among 300,000. AID 2314, 2010; in the data active = max response mostly above about 13%, no sharp cut-off; inactive = mostly below about 14%; note: read at 38.3 µM for the half of the compounds with a filed dose; 0% is about no effect
Pf growth 48h = Primary qHTS for delayed death inhibitors of the malarial parasite plastid, 48 hour incubation; P. falciparum luciferase growth in erythrocytes, 48 h; Potency, µM (titrated, usually from 28.7 µM), for inactives: at the highest dose activity change, negative = inhibition, usual class: inhibitors; hit rate 5.9% among 310,000; note: potency is the fitted concentration of half-maximal effect; % is set by controls: 0 for no effect and ±100 for the full control effect
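Here the parasites carry a stable luciferase gene and grow inside erythrocytes in Albumax-based RPMI medium with compound for one erythrocytic cycle. Activity is scored as loss of luminescent signal.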
Pf growth 96h = Primary qHTS for delayed death inhibitors of the malarial parasite plastid, 96 hour incubation; P. falciparum luciferase reporter growth, 96 h; Potency, µM (series often up to 28.7 µM), for inactives: at the highest dose activity change, negative = inhibition, hits mostly inhibitors; hit rate 6.9% among 320,000; AID 504834, 2011; note: potency is the fitted concentration of half-maximal effect; % is set by controls: 0 for no effect and ±100 for the full control effect
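Luminescence readout: decreased luciferase signal marks inhibited growth of reporter-expressing P. falciparum in infected red cells (2% hematocrit, 0.05% parasitemia final), exposed to compound two generations (96 h, 37 C, 5% CO2).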
Shiga toxin inh = A qHTS for Small Molecule Inhibitors of Shiga Toxin; Vero cells, Shiga toxin protein synthesis inhibition reporter; inhibition, % at 38.7 µM; hit rate 9.2% among 290,000; in the data active = inhibition mostly above about 28%, no sharp cut-off; inactive = mostly below about 43%; note: 0% is about no effect
* marks the source's active call; other numbers are inactive results; i = inactive; u = inconclusive; x = no result shown; + = active, no number; [ ] = dose if it differs, or a comment. Sampled rows, rich in hits. Any-hit rate of the full collection: about 19%. Unless noted, calls come from the whole dose curve; as a rule, active = well fitted inhibition curve with a large enough effect; inconclusive = small, poorly fitted or top-dose-only effect, or another doubt; inactive = no such curve, though single readings can be large or run the other way.

SMILES | Marburg entry inh | LASV entry inh | Cycloheximide cs | Pf growth 48h | Pf growth 96h | Shiga toxin inh
CCOC(=O)C1CCN(S(=O)(=O)c2ccc(-c3ccc(=O)[nH]n3)o2)CC1 | x | x | -0.9 | u | u | -2.9
C#CCOC(=O)CN1C(=O)c2cccc3cccc(c23)C1=O | 15.8% | 2.7% | 17.8* | 9.4% | u | 41.1
COc1ccc(C(=S)N2CCC(C(N)=O)CC2)cc1Br | 17.7%[46.1 µM] | -1.1%[46.1 µM] | -0.5 | 44.6% | 11.7% | -7.1
CCCCn1c(SCC(=O)c2ccc(OCC)cc2)nc2cc(S(N)(=O)=O)ccc21 | -0.5% | -4.9% | 9.6 | x | -8.2% | -5.3
CCn1c(=S)ccc2ccc(OC)cc21 | 1.1% | 6.5% | -3.6 | 12.0% | 30.0% | -4.2
CCOC(=O)/C(C#N)=C\C=C1C=CN(C)C=C1 | u | 5.8% | 35.1* | 157.1% | 211.9% | 62.8*
O=C(CSc1nc2ccsc2c(=O)n1Cc1ccccc1)NCC1CCCO1 (centres undefined) | -10.0%[46.1 µM] | 6.5% | 8.6 | 10.8% | -7.2% | -2.9
COc1ccc(OC)c(C(C)NC(=O)c2ccc(Br)cc2)c1 (centres undefined) | 21.9% | 3.6% | -4.4 | -1.0% | 111.3% | 3.9
O=P(O)(O)Cc1ccccc1OP(=O)(c1ccccc1)c1ccccc1 | -18.9% | 7.2% | 1.0 | 37.7% | u | 1.2
CON1C(=O)C(=O)N(OC)C(C)(C)C1C (centres undefined) | 9.5% | 5.5% | -1.9 | -0.9% | 44.8% | -5.2
COCCCNC(=O)c1ccc2c(c1)OCO2 | 27.1% | 6.9% | 22.9* | 67.7% | x | +
Nc1ccccc1N=Cc1ccc(-c2cccc(Cl)c2)o1 | u | u | 28.8* | 10.4µM* | u | 76.1*
CC(C)(Sc1ccc(CCN(CCCCC2CCCCC2)C(=O)NC2CCCCC2)cc1)C(=O)O | u | -5.6% | x | -0.1% | -9.1% | x
COc1ccc(N(C(=O)c2snc(C(N)=O)c2N)C(C(=O)NCc2ccccc2)c2ccc(F)cc2)c(OC)c1 (centres undefined) | u | 8.91µM* | -1.1 | 10.4µM* | 24.8% | -4.5
Cc1ccc(Cn2c(CN(C)Cc3ccccc3)nc3c2c(=O)n(C)c(=O)n3C)cc1 | -21.7% | u | 1.9 | u | x | -14.5
CC1Cc2ccccc2N1C(=O)CSc1nc2c(c(=O)n(C)c(=O)n2C)n1Cc1ccccc1 (centres undefined) | u | u | -1.0 | 5.86µM* | -21.7% | 15.0
CCC(CO)(C(=O)OC1CC2CCC(C1)N2C)c1ccccc1 (centres undefined) | x | x | -1.4 | -19.6% | 11.7µM* | 8.5
CC12CN3CCN(CC(C3)C1O)C2 (centres undefined) | 1.2% | 2.4% | 3.4 | x | u | -14.8
Cc1ccc(-c2cn3c(=O)cc(C)[nH]c3n2)cc1 | -10.0% | 14.6µM* | 26.1* | 143.6% | 393.1% | 48.8
Nc1ccn(CC(=O)NCc2ccccn2)c(=O)n1 | x | x | x | 39.6% | 39.7% | x
Nc1ccccc1-c1nnc(-c2ccc(-c3ccccc3)cc2)o1 | u | u | 46.5* | x | -52.2% | 43.5*
CNC(=O)C(=O)NCC1OCCN1S(=O)(=O)c1ccc(C)cc1 (centres undefined) | 2.4% | -8.4% | 1.1 | 6.6% | 22.1% | -29.3
O=C(COC(=O)c1ccccc1O)Nc1ccc(OC(F)F)cc1 | 2.2% | 1.9% | 21.9* | 39.7% | 9.28µM* | 55.9*
O=C(c1cc2cc(Cl)ccc2[nH]1)N1CCCCC1 | x | x | 24.7* | 20.4% | 3.9% | 26.7
Cn1c(=O)n(-c2ccc(F)c(Cl)c2)c(=O)c2sc3ccccc3c21 | -7.4%[46.1 µM] | 2.4%[46.1 µM] | x | x | x | x
SMILES | Marburg entry inh | LASV entry inh | Cycloheximide cs | Pf growth 48h | Pf growth 96h | Shiga toxin inh
C[n+]1c2n(c3ccccc31)N=C(c1ccccc1)CS2 | u | u | 1.5 | 2.08µM* | u | 30.8
COc1ccc(OC)c(-c2csc(NC(=O)Cc3ccccc3F)n2)c1 | u | u | 27.6* | u | -10.3% | 40.6*
Cn1c(=O)c2c(nc(SCCN3CCOCC3)n2C)n(C)c1=O | x | x | -3.5 | u | 3.7µM* | -10.8
COCCN(C(=S)Nc1cccc(C)c1C)C(C)c1ccco1 (centres undefined) | -20.2%[46.1 µM] | 6.4%[46.1 µM] | -4.9 | -29.3% | 34.5% | 18.7
O=C(CN1CCN(Cc2ccccc2)CC1)N/N=C/C=C/c1ccccc1[N+](=O)[O-] | u | -4.3% | 7.8 | 4.1% | 36.7% | -6.3
O=C(CN1CCCCC1)Nc1cccc(Cl)c1Cl | 22.2% | 1.5% | 6.3 | 23.3% | x | -4.1
CCCCCCC1CC(/C(C)=N\NC(N)=O)OC1=O (centres undefined) | u | -14.5% | -1.5 | 6.3% | -4.7% | -4.7
COC(=O)C1=C(C(=O)OC)[C@@H]2N(C)c3ccccc3[C@@]23C[C@@H](C(=O)OC)N(C(=O)c2cc(C)oc2C)C3=N1 | -2.4%[14.2 µM] | x | -5.4 | u | u | -4.5
O=C(Cc1cccc2ccccc12)NC(=S)Nc1cccc(C(=O)O)c1 | 2.1%[46.1 µM] | -18.0% | -1.5 | -9.9% | 17.7% | -9.1
COc1ccc(NC(=O)Cc2ccc(Cl)c(Cl)c2)cn1 | x | x | 9.4 | -0.3% | u | 36.4
Cc1cc(C=O)c(C)n1-c1ccc(N2CCOCC2)c([N+](=O)[O-])c1 | u | 3.2%[46.1 µM] | -1.6 | -10.8% | 4.9% | -21.7
COc1ccc(CN(C(=O)c2nsc(Cl)c2Cl)C(C(=O)NC2CCCC2)c2ccc(C)cc2)cc1 (centres undefined) | u | 16.4µM* | -2.2 | u | 10.4µM* | -10.5
C/C(=N\Nc1nc2ccccc2[nH]1)c1cc2ccccc2o1 | u | -13.1% | 24.6* | 0.0% | u | 39.3*
CC(C)(C)c1ccc(-c2nnc3sc(-c4ccccn4)nn23)cc1 | x | x | 46.2* | x | -23.6% | 91.3*
CO/C=C/C#CC1(O)CCN(C)CC1 | 14.7% | 20.5% | -1.9 | -0.6% | 17.7% | -6.4
COc1ccccc1N1CCN(C(=O)CCNS(=O)(=O)c2ccc3c(c2)CCC(=O)N3)CC1 | 1.0% | -4.7% | -1.0 | u | x | -7.1
Cc1nc2c(S(=O)(=O)c3ccccc3)cnn2c(C)c1C | u | 4.3% | 4.4 | 317.3% | 5.7% | 2.9
O=C(CN1C(=O)C2CCCCC2C1=O)NC1CCCc2ccccc21 (centres undefined) | 12.2% | -1.5% | x | u | 26.4% | x
CC(C)(C)n1ncc2c(=O)n(CC(=O)NC3CCCCC3)cnc21 | u | 1.3% | 34.7* | 93.6% | x | 84.8*
NC(=O)c1ccc(OCC(O)CN2CC=C(c3ccc(F)cc3)CC2)cc1 (centres undefined) | u | 0.4% | x | x | x | x
Cc1ccc(NC(=O)CN2CCN(Cc3ccccc3)CC2)c(Br)c1 | x | x | 7.5 | -1.3% | u | 21.3
CC1Cc2ccccc2N1C(=O)CN(C)CC(=O)Nc1ccc(OC(F)(F)F)cc1 (centres undefined) | x | x | x | 8.7% | 39.2% | x
CCCCCn1c(N2CCN(Cc3ccccc3)CC2)nc2c1c(=O)[nH]c(=O)n2C | -27.4% | u | -3.1 | 11.7µM* | u | -7.0
COc1ccc(C(C(=O)NCc2ccccc2)N(Cc2ccco2)C(=O)c2snc(C(N)=O)c2N)cc1OC (centres undefined) | -0.4%[46.1 µM] | x | -3.7 | 10.4µM* | 13.6% | -9.1
